Measurements published in the OligoGym collection.

Molecular target: SLC22A8
Assay: pooled miR-30 sensor sort-seq; sequence = guide strand
Conditions: shRNA
Further: reference of the scale not given here.

| Sequence | sensor-assay potency score (higher = more potent) |
| --- | --- |
| TTCTTCCACACCCATAGCCAAA | -1.71 |
| TTGCACACCAAGTCCCACTCTG | 0.471 |
| TTCACTTGTGTAGAGGAAGAGG | -0.683 |
| TTGAGTTTGAGCTCCTCCAAGC | -1.05 |
| TTTCCAGACAAGACCAACCAGC | -0.636 |
| TTCCACATTCAAGATGACGGTG | -0.373 |
| TATAGTAGGCAAAACCGGTAGC | 0.235 |
| TAATTCACTTGTGTAGAGGAAG | -0.618 |
| AACTATAGTAGGCAAAACCGGT | -1.07 |
| TTTGTTGGAGTTGCACACCAAG | -1.22 |
| TCTGTCACAATGGAGTCCTTGG | -1.04 |
| TTGAAGACAGCCACCCGCCGGA | -0.0956 |

Molecular target: SLC23A2
Assay: as above
Conditions: shRNA

| Sequence | sensor-assay potency score (higher = more potent) |
| --- | --- |
| TTCTTGGATTTATAAATCGGGA | -1.08 |
| TTCTGTTGAACTTCCAGCCTCC | 0.654 |
| TTCTGTCTGAGGTAACTTGGAA | -0.6 |
| TATAAATCATGTCTGATCGCTG | 0.473 |
| TTGTCTGTAGCAAAGTAGTGAT | -0.911 |
| TAAATCAATGAACTGCAGGTTA | 0.267 |
| TTCAACACTTGATCGATTCCTG | 0.272 |
| TAAATCATGTCTGATCGCTGGG | 0.763 |
| TATGCCATCAAGAACACAGGAG | 0.397 |
| TAATACTAGGAATATTGTCAGC | -0.987 |
| TTCCGTAGTGTAGATCGCCATG | -1.38 |
| TATGGAACCTTAAACCACGGGG | -0.198 |

Molecular target: SLC25A18
Assay: as above
Conditions: shRNA

| Sequence | sensor-assay potency score (higher = more potent) |
| --- | --- |
| TTAAAATACAGAAACAACCCTT | 0.611 |
| TTCTATTGTGACTACCTGTTAA | -0.81 |
| TTTCAGAACATCTAGAGGCGTC | 0.0336 |
| TAAAATACAGAAACAACCCTTC | 0.73 |
| TTGAGGTAGCACTACAACGCAG | -1.18 |
| TCAAACTAGGTGCTGACTCTGA | -0.384 |
| TTCGAGTTTTCAGAACATCTAG | -0.224 |
| TCGAGTTTTCAGAACATCTAGA | -0.0433 |
| TTAACAATGCTAAATCCTCAAG | -1.35 |
| TTGGTCTCAAACTAGGTGCTGA | -0.0245 |
| TGAGGTAGCACTACAACGCAGA | -0.364 |
| TTAAGGTTGGCAAACAGTGGGA | -0.285 |
